Data from the supplement of paper PMC13380429.

Tested on: Vero E6 infected with SARS-CoV-2
Assay: inhibition of SARS-CoV-2 cytopathic effect; higher = more antiviral protection, active = above 15
Settings: 48 h

Measured: inhibition of SARS-CoV-2 cytopathic effect

c1cnc2cc3c(cc2n1)[C@@H]1CNC[C@H]3C1 [varenicline]
inactive: 1 nM 1.15% | 8.33 nM 1.67% | 100 nM -1.63% | 833.33 nM -1.66% | 10000 nM 3.97%

COc1cc2nc(N3CCN(C(=O)COc4c(OC)cccc4C(C)C)CC3)nc(N)c2cc1OC
inactive: 1 nM 0.49% | 8.33 nM 0.12% | 100 nM 3.19% | 833.33 nM 3.59% | 10000 nM 1.29%

Cc1ccc(C(=O)N(CCCN)[C@@H](c2oc3cc(Cl)ccc3c(=O)c2Cc2ccccc2)C(C)C)cc1
inactive: 1 nM 1.81% | 8.33 nM -1.04% | 100 nM -0.8% | 833.33 nM -2.79% | 10000 nM -24.6%

CC(C)C[C@@H](NC(=O)[C@H](C)NC(=O)CNC(=O)[C@@H](NC=O)C(C)C)C(=O)N[C@@H](C)C(=O)N[C@@H](C(=O)N[C@H](C(=O)N[C@@H](C(=O)N[C@@H](Cc1c[nH]c2ccccc12)C(=O)N[C@H](CC(C)C)C(=O)N[C@@H](Cc1c[nH]c2ccccc12)C(=O)N[C@H](CC(C)C)C(=O)N[C@@H](Cc1c[nH]c2ccccc12)C(=O)N[C@H](CC(C)C)C(=O)N[C@@H](Cc1c[nH]c2ccccc12)C(=O)NCCO)C(C)C)C(C)C)C(C)C [gramicidin]
inactive: 1 nM 0.05% | 8.33 nM 0.15% | 100 nM 0.36% | 833.33 nM -1.18% | 10000 nM 2.22%

Cc1nn(C)c2c1C(c1cccc(Cl)c1)=NCCN2 [zometapine]
inactive: 1 nM -1.8% | 8.33 nM -1.16% | 100 nM 1.14% | 833.33 nM -0.92% | 10000 nM -4.7%

CC1CCc2c(N3CCC(O)CC3)c(F)cc3c(=O)c(C(=O)O)cn1c23 (stereo not given) [nadifloxacin]
inactive: 1 nM 3.29% | 8.33 nM 1.42% | 100 nM 0.26% | 833.33 nM 3.52% | 10000 nM 2.69%

N[C@H](CO)C(=O)O [D-serine]
inactive: 1 nM -1.38% | 8.33 nM 1.46% | 100 nM -1.84% | 833.33 nM -1.45% | 10000 nM 1.69%

CN1CCN(CC(=O)N2c3ccccc3C(=O)Nc3cccnc32)CC1 [pirenzepine]
inactive: 1 nM -0.09% | 8.33 nM -0.92% | 100 nM -2.09% | 833.33 nM -0.6% | 10000 nM -1.86%

OC(CCCN1CCN(c2ncc(F)cn2)CC1)c1ccc(F)cc1 (stereo not given)
inactive: 1 nM -3.3% | 8.33 nM -0.94% | 100 nM 3.34% | 833.33 nM 4.34% | 10000 nM 0.33%

Nc1nc(=O)c2c([nH]1)NCC(CNc1ccc(C(=O)N[C@@H](CCC(=O)O)C(=O)O)cc1)N2C=O (stereo not given in full) [leucovorin]
inactive: 1 nM -3.4% | 8.33 nM -3.52% | 100 nM -0.89% | 833.33 nM 1.42% | 10000 nM -0.745%

Cc1[nH]cnc1-c1ccc(Cl)cc1 [lofemizole]
active: 100 nM 150%
inactive: 1 nM -0.61% | 8.33 nM -0.4% | 833.33 nM 0.04% | 10000 nM -0.36%

CCC(=O)OCN1C(=O)C=CC1=O
inactive: 1 nM -0.55% | 8.33 nM 0.83% | 100 nM 0.41% | 833.33 nM 1.73% | 10000 nM 1.22%

CO[C@@H]1[C@H](N(C)C(=O)c2ccccc2)C[C@H]2O[C@]1(C)n1c3ccccc3c3c4c(c5c6ccccc6n2c5c31)C(=O)NC4 [midostaurin]
inactive: 1 nM -10.1% | 8.33 nM -8.56% | 100 nM -8.88% | 833.33 nM -23.9% | 10000 nM -31.5%

CC[C@H](C)[C@H](NC(=O)[C@H](Cc1ccc(O)cc1)NC(=O)[C@@H](NC(=O)[C@H](CCCNC(=N)N)NC(=O)[C@@H](N)CC(=O)O)C(C)C)C(=O)N[C@@H](Cc1c[nH]cn1)C(=O)N1CCC[C@H]1C(=O)O
inactive: 1 nM -1.39% | 8.33 nM 1.3% | 100 nM 0.18% | 833.33 nM -0.77% | 10000 nM 2.67%

Oc1cccc(Nc2ccc(Nc3cccc(O)c3)nn2)c1 [beta-amyloid-synthesis-inhibitor]
inactive: 1 nM -0.67% | 8.33 nM 1.31% | 100 nM 0.24% | 833.33 nM 1.07% | 10000 nM 4.99%

CN[C@H](CC(C)C)C(=O)N[C@H]1C(=O)N[C@@H](CC(N)=O)C(=O)N[C@H]2C(=O)N[C@H]3C(=O)N[C@H](C(=O)N[C@H](C(=O)O)c4cc(O)cc(O)c4-c4cc3ccc4O)[C@H](O[C@H]3C[C@](C)(N)[C@@H](O)[C@H](C)O3)c3ccc(c(Cl)c3)Oc3cc2cc(c3O[C@@H]2O[C@H](CO)[C@@H](O)[C@H](O)[C@H]2O[C@H]2C[C@](C)(NCc3ccc(-c4ccc(Cl)cc4)cc3)[C@@H](O)[C@H](C)O2)Oc2ccc(cc2Cl)[C@H]1O [oritavancin]
inactive: 1 nM 2.97% | 8.33 nM 3.58% | 100 nM -0.56% | 833.33 nM 0.82% | 10000 nM 0.93%
